High-throughput results: PubChem, Johns Hopkins Ion Channel Center
An excerpt weighted towards active compounds, which were near 3.5% of everything screened.
Kir21 inh = inhibitors of mouse Kir2.1 inward-rectifier potassium channel; HEK293-Kir2.1, FluxOR thallium flux fluorescence; stronger effect = lower value; hit rate 0.85% among 310,000; B-score at 10 µM; Inward rectifier potassium channel 2 (Mus musculus), P35561;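 active = fluorescence ratio B-score at or below minus 3 SD of library scores, with starting-brightness B-score within 2 SD, cut at about -4.2 in these data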;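 note: channel flux triggered by added potassium and thallium sulfate stimulus; B-score of peak minus minimum fluorescence over baseline after thallium stimulus; more negative B-score means stronger Kir2.1 block with less thallium influx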
TMEM16A inh = TMEM16A chloride channel inhibitors, primary screen, cell-based, HTS. normalized B-score (activity score, 25-100; higher = stronger inhibition) at 10 µM. HEK293 TMEM16A/YFP iodide influx fluorescence, ionomycin. AID 588511, 2011. hit rate 1.2% among 310,000. Anoctamin-1 (Mus musculus), Q8BHY3;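 active = ratio plate-corrected score three or more library SD toward inhibition, starting fluorescence score within five deviations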;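 note: score derived from kinetic fluorescence span divided by baseline fluorescence per well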
KCNK3 block = human KCNK3 channel inhibitors, primary screen, CHO cells, FluxOR thallium flux, B-score | Potassium channel subfamily K member 3 (Homo sapiens), O14649 | FluxOR fluorescence; stronger effect = lower value | B-score at 10 µM | hit rate 0.84% among 340,000 | AID 602410, 2012;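 active = B-score under library mean minus 4 SD, starting fluorescence ratio at most library mean plus 5 SD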;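 note: more negative B-score means stronger inhibition of thallium flux through KCNK3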
TMEM16A act = TMEM16A chloride channel activators or potentiators, primary screen, cell-based, HTS. HEK293 TMEM16A/YFP-H148Q/I152L, iodide quench fluorescence; stronger effect = lower value. hit rate 0.3% among 340,000. Anoctamin-1 (Mus musculus), Q8BHY3. B-score at 10 µM;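 active = fluorescence-ratio B-score plate-corrected deviation score at least 3 library SD below zero, with starting fluorescence score within 5 deviations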;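 note: channel opened by trigger with iodide after compound preincubation; score built on the fluorescence ratio of max minus min over baseline; more negative score means more quench and so TMEM16A activation or potentiation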
KCNK9 inh = KCNK9 potassium channel inhibitors, primary screen, HEK293 cells, thallium flux; Potassium channel subfamily K member 9 (Homo sapiens), Q9NPC2; FluxOR thallium flux fluorescence; stronger effect = lower value; B-score at 10 µM; hit rate 1.2% among 310,000; AID 488922, 2010;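 active = ratio B-score over 3 SD below the library mean, with starting fluorescence within 5 SD of its mean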;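 note: negative B-score means less thallium flux so channel inhibition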
TMEM16A reconf = TMEM16A chloride channel inhibitors, confirmation, cell-based, re-confirmation; shares compounds with TMEM16A inh; HEK293 TMEM16A/YFP-H148Q, iodide quench fluorescence; ionomycin added to raise cell calcium; inhibition, % at 10 µM; hit rate 39% among 2,300;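 active = mean duplicate percent inhibition, scaled so buffer wells are 0 and the reference blocker 100, over three buffer SD above buffer mean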
TMEM16A Ca cntr = calcium mobilization in TMEM16A/YFP HEK293 cells, confirmation, counter-screen for TMEM16A inhibitor project | Fluo4 calcium mobilization | hit rate 2% among 2,300 | calcium response (% of ionomycin), % at 10 µM | AID 652231, 2013 | shares compounds with TMEM16A inh;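 active = duplicate-averaged calcium signal over 20% of the ionomycin maximum, relative to buffer baseline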;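 note: each well's signal is peak minus trough fluorescence divided by its pre-addition baseline; 0% = buffer wells and 100% = ionomycin wells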
YFP-HEK293 quench = iodide YFP quench changes in parental YFP-HEK293, counter-screen for TMEM16A inhibitor project, cell-based; 2,300 tested, under 10 active; ionomycin; YFP ratio F(max-min)/F0 at 10 µM; shares compounds with TMEM16A inh;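 active = yellow fluorescent protein signal ratio exceeding the buffer control mean by over 5 SD of those controls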;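 note: ratio is mean of duplicate wells from kinetic YFP trace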
ClC-1 rat inh = ClC-1 chloride channel inhibition, selectivity assay for TMEM16A inhibitor project, cell-based, voltage-dependent ClC-1 | shares compounds with TMEM16A inh | CHO ClC-1-YFP, iodide influx fluorescence quench; iodide control reads 0, buffer control 100 | ratio percent, % at 10 µM | 2,300 tested, under 10 active;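 active = duplicate-mean ratio percent above the mean of iodide-only control wells, which defines zero, plus 5 of their SD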;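 note: higher percent means stronger block of ClC-1 iodide influx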
Target sequence (P35524 whole entry, looked up): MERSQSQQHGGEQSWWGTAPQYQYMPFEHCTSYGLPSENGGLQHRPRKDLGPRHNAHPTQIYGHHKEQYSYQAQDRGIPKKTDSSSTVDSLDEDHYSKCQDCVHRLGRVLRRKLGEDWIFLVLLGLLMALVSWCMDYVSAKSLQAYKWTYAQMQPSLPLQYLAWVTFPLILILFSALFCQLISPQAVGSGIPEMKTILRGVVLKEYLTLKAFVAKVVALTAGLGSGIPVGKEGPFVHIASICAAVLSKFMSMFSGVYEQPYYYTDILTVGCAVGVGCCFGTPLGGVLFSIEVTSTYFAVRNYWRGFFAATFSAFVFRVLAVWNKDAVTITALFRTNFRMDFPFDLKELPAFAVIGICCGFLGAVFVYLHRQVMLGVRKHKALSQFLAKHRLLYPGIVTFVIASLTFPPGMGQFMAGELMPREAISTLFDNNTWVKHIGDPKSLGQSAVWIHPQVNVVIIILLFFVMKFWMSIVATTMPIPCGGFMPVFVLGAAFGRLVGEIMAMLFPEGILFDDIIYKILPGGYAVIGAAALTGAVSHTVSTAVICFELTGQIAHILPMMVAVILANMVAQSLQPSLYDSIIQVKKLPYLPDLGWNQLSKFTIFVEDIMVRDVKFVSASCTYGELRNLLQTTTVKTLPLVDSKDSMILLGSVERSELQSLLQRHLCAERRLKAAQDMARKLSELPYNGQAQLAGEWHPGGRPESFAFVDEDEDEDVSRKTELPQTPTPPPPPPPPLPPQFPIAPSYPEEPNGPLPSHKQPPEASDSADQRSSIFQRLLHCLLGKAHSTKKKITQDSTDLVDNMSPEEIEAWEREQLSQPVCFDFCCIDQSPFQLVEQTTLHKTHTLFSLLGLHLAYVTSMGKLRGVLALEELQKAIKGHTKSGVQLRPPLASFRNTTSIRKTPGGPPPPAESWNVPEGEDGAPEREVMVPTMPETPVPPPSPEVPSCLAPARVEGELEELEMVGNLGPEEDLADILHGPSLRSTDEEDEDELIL
An asterisk follows results filed as active; i = inactive; · = no result shown.

SMILES	Kir21 inh	TMEM16A inh	KCNK3 block	TMEM16A act	KCNK9 inh	TMEM16A reconf	TMEM16A Ca cntr	YFP-HEK293 quench	ClC-1 rat inh
CC(C)c1nnc(SCC(=O)N2CCc3ccccc32)n1C	-0.5	100*	i	i	i	i	i	-1	-3
COc1ccc(C)cc1NC(=O)NNC(=O)C1CCC(C(C)(C)C)CC1 (stereo not drawn)	-0.04	i	i	i	i	·	·	·	·
Cc1c(C(=O)N(Cc2ccccc2)C(C)C)oc2ccc(S(=O)(=O)N3CCOCC3)cc12	-1.6	i	i	i	i	·	·	·	·
Cc1nc(N2CCC(C)CC2)c2c(C)c(C(=O)Nc3ccc(C(F)(F)F)cc3)sc2n1	2	i	i	i	i	·	·	·	·
CCN(CC)S(=O)(=O)c1ccc(C(=O)OCC(=O)c2ccc3c(c2)NC(=O)CO3)cc1	0.09	i	i	i	i	·	·	·	·
CCN(Cc1ccccc1)S(=O)(=O)c1ccc2oc(C(=O)O)c(C)c2c1	0.05	25*	i	i	i	i	i	-1.2	2
COc1ccc(C(=O)/C=C/c2cn(CC(O)CN3CCN(C)CC3)c3ccccc23)cc1OC (stereo not drawn)	-2.7	i	i	i	i	i	i	-0.95	0
CN(c1ccccc1)S(=O)(=O)c1ccc(C(=O)Nc2nnc(-c3ccc(F)cc3)o2)cc1	-1	100*	·	·	i	18%*	i	-1	-8
CCN(CC)S(=O)(=O)c1cc(C(=O)OCC(=O)Nc2cccc(S(=O)(=O)N(C)C)c2)ccc1F	0.64	25*	i	i	i	i	i	-1.1	5
C=C1CCN(C(CC(C)C)C(=O)OC)S(=O)(=O)c2ccccc21 (stereo not drawn)	0.61	25*	i	i	i	i	i	-1.2	-4
CN1CCN(C(=O)/C(=C/c2ccccc2)c2ccccc2)CC1	0.26	25*	i	i	i	i	i	-0.95	-2
Cc1nc2cc(Cl)c([N+](=O)[O-])cc2s1	-1.1	i	i	i	i	·	·	·	·
Cc1nc2ccccc2cc1OCc1ccccc1	-1.7	100*	i	i	i	32%*	i	-0.95	-20
CC(C)N1CCC(N2CCN(CCCn3cccn3)CC2CCO)CC1 (stereo not drawn)	2.4	i	i	i	i	·	·	·	·
COc1ccc2cc3cc(C(=O)Nc4ccc5c(c4)OCO5)oc3nc2c1	-1.6	100*	i	i	i	i	i	-0.93	-16
c1ccc(-c2nnc(N3CCN(c4ccccn4)CC3)c3ccccc23)cc1	0.35	i	i	i	i	·	·	·	·
COc1ccc(-n2nc(C(=O)NCC(=O)NCCc3ccc(OC)c(OC)c3)c3ccccc3c2=O)cc1Cl	1.1	25*	i	i	i	i	i	-1.3	-4
CCCCN(CCCC)CCNC(=O)CN1C(=O)COc2ccc(S(=O)(=O)N3CCC(C)CC3)cc21	-1.9	i	i	i	i	·	·	·	·
COc1cc(C)ccc1S(=O)(=O)n1nc(C)cc1C	-0.46	i	i	i	i	·	·	·	·
Fc1ccc(NC(=S)NNc2ncc(C(F)(F)F)cc2Cl)c(F)c1	-1.8	25*	i	i	i	30%*	i	-1	-14
CC(NC(=S)NC1CCCCC1)c1ccc(C(C)(C)C)cc1 (stereo not drawn)	1.6	25*	i	i	i	i	i	-0.78	2
O=C(Nc1ccc(S(=O)(=O)Nc2ccc(F)cc2)cc1)c1ccc(CN2CCOCC2)cc1	-0.03	25*	i	i	i	39%*	i	-0.9	-15
Cc1c(C(=O)OCCOc2ccccc2)[nH]c2c1C(=O)CCC2	-0.47	100*	i	i	i	25%*	i	-0.8	-13
O=c1cc(N2CCCCC2)c(-c2ccccc2)nn1Cc1ccc(Cl)cc1	2.4	i	i	i	i	·	·	·	·
O=[N+]([O-])c1cc(S(=O)(=O)C(F)(F)F)ccc1Sc1nc2ccccc2[nH]1	-0.91	i	i	i	i	·	·	·	·
SMILES	Kir21 inh	TMEM16A inh	KCNK3 block	TMEM16A act	KCNK9 inh	TMEM16A reconf	TMEM16A Ca cntr	YFP-HEK293 quench	ClC-1 rat inh
CC(NC(=S)Nc1ccc(OC(F)F)c(Cl)c1)C(C)(C)C (stereo not drawn)	-0.45	i	i	i	i	·	·	·	·
O=C(Nc1cccc(Cl)c1)N(CCN1CCOCC1)Cc1ccccc1F	0.23	i	i	i	i	·	·	·	·
Cc1ccc(CSCc2ccc(C(=O)NC3CC3)o2)cc1	1	i	i	i	i	·	·	·	·
COC(=O)CCCCCN1C(=O)NC(C2CC2)C(C(=O)OCc2ccccc2)=C1C (stereo not drawn)	-1.5	25*	i	i	i	i	i	-1.3	-15
O=C(COC(=O)CCNS(=O)(=O)c1ccc(Cl)cc1)Nc1ccccc1OC(F)F	·	·	i	i	·	·	·	·	·
COC(=O)[C@@]12CCCN1[C@H](c1ccc(-c3ccc(Cl)c(Cl)c3)cc1)[C@H]1C(=O)N(C)C(=O)[C@H]12	-2	100*	i	i	i	i	i	-0.89	2
O=C(NCCc1ccco1)C(=O)NCC1OCCCN1S(=O)(=O)c1cc(F)ccc1F (stereo not drawn)	-2.9	i	i	i	i	·	·	·	·
O=C(Nc1ccccc1N1CCCCC1)c1ccccc1F	0.11	25*	i	i	i	i	i	-0.91	-4
COc1ccc(CN(CC2CCC(C(=O)O)CC2)C(=S)Nc2ccc(C)c(Cl)c2)cc1 (stereo not drawn)	-1.4	i	i	i	i	·	·	·	·
Cc1ccc2c(c1)c(/C=C/c1cc[n+](C)cc1)c(C)n2C	-19	i	i	i	i	·	·	·	·
CCOc1ccc(C(C)NC(=S)NC2CCCCC2)cc1 (stereo not drawn)	0.34	i	i	i	i	·	·	·	·
Cc1noc(C)c1N=Nc1ccc(Br)cc1C(=O)O	0.31	i	i	i	i	·	·	·	·
Cn1c(=O)c2c(nc(C(O)c3ccccc3)n2C)n(C)c1=O (stereo not drawn)	·	·	i	i	·	·	·	·	·
